Only a selection was taken, and hits are over-represented in it overall.
nsP2pro inh = CHIKV nsP2 protease inhibition, primary qHTS. Q8JUX6. FRET peptide cleavage, nsP2pro, fluorescence 1 h. Potency, µM (highest dose often 24.9 µM), for inactives: at the top dose activity change, negative = inhibition, actives largely listed as inhibitors. 31,000 compounds, 1.1% hits; further: nearly all actives have a fitted effect of over 60% in size
Target sequence (Q8JUX6 whole entry, looked up): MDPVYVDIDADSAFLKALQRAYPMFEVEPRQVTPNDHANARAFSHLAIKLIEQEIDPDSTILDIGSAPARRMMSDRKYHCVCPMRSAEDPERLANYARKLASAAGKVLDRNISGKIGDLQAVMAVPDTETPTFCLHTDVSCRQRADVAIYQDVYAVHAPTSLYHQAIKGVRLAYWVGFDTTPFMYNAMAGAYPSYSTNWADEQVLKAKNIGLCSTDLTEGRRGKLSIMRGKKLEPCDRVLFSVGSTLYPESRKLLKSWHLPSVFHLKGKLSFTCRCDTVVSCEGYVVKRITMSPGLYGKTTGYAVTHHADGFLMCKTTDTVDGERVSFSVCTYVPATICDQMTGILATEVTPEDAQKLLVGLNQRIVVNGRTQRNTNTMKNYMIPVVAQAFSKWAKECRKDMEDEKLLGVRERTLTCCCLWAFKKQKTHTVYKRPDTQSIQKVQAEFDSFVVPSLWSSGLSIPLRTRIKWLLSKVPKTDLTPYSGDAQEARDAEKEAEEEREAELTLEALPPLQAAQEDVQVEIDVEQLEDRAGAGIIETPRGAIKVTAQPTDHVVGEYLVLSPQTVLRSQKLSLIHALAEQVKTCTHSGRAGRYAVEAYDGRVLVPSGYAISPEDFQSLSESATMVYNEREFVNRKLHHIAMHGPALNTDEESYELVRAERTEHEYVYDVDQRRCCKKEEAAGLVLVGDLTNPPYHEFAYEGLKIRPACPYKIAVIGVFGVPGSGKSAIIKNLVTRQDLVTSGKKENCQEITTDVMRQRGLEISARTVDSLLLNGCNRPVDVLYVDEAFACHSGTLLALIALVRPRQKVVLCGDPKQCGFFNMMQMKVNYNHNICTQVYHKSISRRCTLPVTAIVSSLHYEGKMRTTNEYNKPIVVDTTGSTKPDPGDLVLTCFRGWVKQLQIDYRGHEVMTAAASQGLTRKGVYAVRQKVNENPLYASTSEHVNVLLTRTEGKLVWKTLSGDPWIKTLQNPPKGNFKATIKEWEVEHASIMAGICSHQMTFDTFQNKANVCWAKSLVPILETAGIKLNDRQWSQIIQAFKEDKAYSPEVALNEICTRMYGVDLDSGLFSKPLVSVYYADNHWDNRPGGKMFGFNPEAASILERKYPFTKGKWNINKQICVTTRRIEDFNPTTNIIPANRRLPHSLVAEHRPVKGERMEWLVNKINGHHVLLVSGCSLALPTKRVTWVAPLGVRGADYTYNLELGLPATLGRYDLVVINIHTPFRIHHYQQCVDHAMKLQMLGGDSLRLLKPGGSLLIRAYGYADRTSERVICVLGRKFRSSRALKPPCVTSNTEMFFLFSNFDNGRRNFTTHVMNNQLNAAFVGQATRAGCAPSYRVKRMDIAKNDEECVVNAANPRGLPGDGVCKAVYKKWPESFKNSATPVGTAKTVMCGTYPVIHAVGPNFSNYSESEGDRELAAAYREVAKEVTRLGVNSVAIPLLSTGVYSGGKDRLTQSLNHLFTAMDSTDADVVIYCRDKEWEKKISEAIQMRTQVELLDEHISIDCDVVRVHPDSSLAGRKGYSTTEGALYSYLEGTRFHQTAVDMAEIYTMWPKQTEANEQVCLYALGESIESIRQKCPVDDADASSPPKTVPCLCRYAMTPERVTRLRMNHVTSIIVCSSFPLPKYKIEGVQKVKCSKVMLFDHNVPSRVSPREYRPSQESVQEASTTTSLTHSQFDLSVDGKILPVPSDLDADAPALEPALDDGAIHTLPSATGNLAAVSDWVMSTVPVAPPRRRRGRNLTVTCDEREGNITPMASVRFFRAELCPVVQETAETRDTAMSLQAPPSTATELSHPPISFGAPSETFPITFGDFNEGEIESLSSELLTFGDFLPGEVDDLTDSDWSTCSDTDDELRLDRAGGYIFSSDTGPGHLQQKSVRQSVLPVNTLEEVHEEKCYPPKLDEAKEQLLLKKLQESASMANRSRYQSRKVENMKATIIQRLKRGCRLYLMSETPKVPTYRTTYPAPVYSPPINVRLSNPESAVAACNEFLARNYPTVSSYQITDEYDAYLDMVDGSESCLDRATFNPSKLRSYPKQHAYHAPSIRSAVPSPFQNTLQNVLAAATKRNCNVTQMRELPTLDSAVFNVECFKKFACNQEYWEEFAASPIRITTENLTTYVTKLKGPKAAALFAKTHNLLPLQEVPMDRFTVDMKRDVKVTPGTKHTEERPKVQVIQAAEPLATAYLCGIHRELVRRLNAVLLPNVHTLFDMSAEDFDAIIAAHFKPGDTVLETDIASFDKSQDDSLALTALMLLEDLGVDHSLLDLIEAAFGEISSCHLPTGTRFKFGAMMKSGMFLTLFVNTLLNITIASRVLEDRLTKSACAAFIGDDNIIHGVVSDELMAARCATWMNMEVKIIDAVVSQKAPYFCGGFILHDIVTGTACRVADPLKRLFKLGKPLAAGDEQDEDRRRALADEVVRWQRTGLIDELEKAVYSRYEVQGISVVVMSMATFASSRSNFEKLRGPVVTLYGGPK
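Purified recombinant nsP2pro (150 nM final) in 10 mM Tris-HCl pH 8.0 with 0.01% Tween 20 was preincubated 15 min at room temperature with compound (7 concentrations, up to 25 uM). FRET peptide 2 substrate (2.5 uM final) was then added; fluorescence was read after 1 h.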
nsP2 cell sec = inhibits CHIKV nsP2 protease in cells | shares compounds with nsP2pro inh | cell-based CHIKV nsP2 protease reporter assay | Potency, µM (series often up to 51.1 µM), inactives show at the highest dose activity change, negative = inhibition, hits mostly inhibitors | 450 compounds, 10% hits | AID 1964100; further: nearly all actives have a fitted effect of over 70% in size
NSP2 full ctr = full-length CHIKV NSP2 protease inhibition, selectivity | shares compounds with nsP2pro inh | Full-length CHIKV NSP2 protease enzymatic counterscreen | Potency, µM (series often up to 50.7 µM), inactives show at the top dose activity change, negative = inhibition, actives largely listed as inhibitors | 410 compounds, 39% hits | AID 1964101; further: nearly all actives have a fitted effect of over 65% in size
Furin counterscr = inhibits human furin in a CHIKV nsP2 protease selectivity counterscreen; shares compounds with nsP2pro inh; Recombinant human furin enzymatic counterscreen, fluorogenic substrate; Potency, µM (doses to about 50.6 µM), inactives show top-dose activity change, negative = inhibition, actives largely listed as inhibitors; 410 compounds, 6% hits; AID 1964102
nsP2 NS23 pep = nsP2pro inhibition on native NS2/3 peptide substrate | shares compounds with nsP2pro inh | Purified CHIKV nsP2 protease, endogenous NS2/3 peptide cleavage | Potency, µM (series often up to 51 µM), for inactives: at the top dose activity change, negative = inhibition, actives largely listed as inhibitors | 410 compounds, 34% hits | AID 1964103; further: nearly all actives have a fitted effect of over 55% in size
Papain counter = papain protease inhibition, counterscreen for nsP2pro inhibitors. shares compounds with nsP2pro inh. purified papain protease activity, enzymatic inhibition. Potency, µM (doses to about 51 µM), for inactives: at the highest dose activity change, negative = inhibition, usual class: inhibitors. 410 compounds, 5% hits
nsP2pro conf qHTS = confirmation of CHIKV nsP2 protease inhibitors; Potency, µM (doses to about 25.5 µM), without a hit: at the highest dose activity change, negative = inhibition, actives largely listed as inhibitors; CHIKV nsP2 protease enzymatic activity, qHTS; 410 compounds, 43% hits; AID 1964105; shares compounds with nsP2pro inh; further: nearly all actives have a fitted effect of over 75% in size
HCV NS3 4A cs = selectivity counter-screen for CHIKV nsP2 protease inhibitors: HCV NS3/4A | HCV NS3/4A protease biochemical counterscreen | Potency, µM (doses to about 50.9 µM), most hits filed as inhibitors | 410 compounds, 20% hits | shares compounds with nsP2pro inh; further: nearly all actives have a fitted effect of over 55% in size
Starred values were filed as active, the others as inactive; i = inactive; ? = inconclusive; ! = not confirmed by another sample; [ ] = another dose, or the depositor's remark. The call rests on the fitted dose curve. On the % scale 0 is the no-effect control and ±100 the full control effect; potency means the concentration at half of the fitted maximal effect.

SMILES | nsP2pro inh | others
COc1ccc(CNS(=O)(=O)c2cc(-c3[nH]ncc3C(=O)N3CCCC3)oc2C)cc1 | 7.1µM* | nsP2 cell sec=6%;NSP2 full ctr=?;Furin counterscr=-7%;nsP2 NS23 pep=-4%;Papain counter=-6%;nsP2pro conf qHTS=-8%;HCV NS3 4A cs=?
Nc1ccccc1OC1=NS(=O)(=O)c2ccccc21 | 10µM* | nsP2 cell sec=7%;NSP2 full ctr=?;Furin counterscr=-5%;nsP2 NS23 pep=-11%;Papain counter=-5%;nsP2pro conf qHTS=-6%;HCV NS3 4A cs=i
O=C(Nc1nc(-c2ccccc2)cs1)c1ccncc1NS(=O)(=O)c1cccs1 | 1%
COc1cc(N2CCN(C(=S)Nc3cc(C)cc(C)n3)CC2)cc(C(F)(F)F)c1 | -13%
OC[C@H]1O[C@@H](n2cnc3c2NC=NC[C@H]3O)CC1O (stereo partly drawn) | -23%
COc1ccc(NC(=O)c2cc3c(s2)CN(C2CCCC2)C3)c(OC)c1 | i
COc1cc(-c2nc(Nc3ccc(F)c(F)c3)c3ccccc3n2)c(F)cn1 | 3%
CCCCCCCCCCCCCC(=O)O | -32%
COc1ccccc1CNC(=O)C1CN(C(C)C)C(=O)N1 (stereo not drawn) | i
CCOc1cc(C(CS(C)(=O)=O)N2C(=O)c3cccc(NC(C)=O)c3C2=O)ccc1OC (stereo not drawn) | -16%
Cn1nnnc1Sc1ncnc2scc(-c3cccc(Br)c3)c12 | 4%
COC(=O)c1c(CC=C(C)C)c(OC2OC(CO)C(O)C(O)C2O)c2ccccc2c1OC1OC(CO)C(O)C(O)C1O (stereo not drawn) | 7%[10 µM]
CC1CCC23COC(=O)C2=CC(O)CC3C1(C)CCc1ccoc1 (stereo not drawn) | 1%
O=C(COc1ccccc1[N+](=O)[O-])N1CCN(CCc2ccncc2)CC1 | ? | nsP2 cell sec=9%
COc1ccc(-c2nc3ccc(OC)cc3s2)cc1 | 1%
Cc1ccc(C(=O)N2CCCCCCNC(=O)[C@@H]3C[C@@H](c4nc(Cc5ccccc5)no4)C[C@@H]32)s1 | 1%
CCC(C)/C=C(C)/C=C/C1=CC2=C(Cl)C(=O)C(C)(OC(C)=O)C(=O)C2=CN1C(CCC(=O)O)C(=O)O (stereo not drawn) | -1%[10 µM]
O=C(/C=C/c1ccc(O)cc1)OC[C@@]1(O)C=C[C@@H]2C(C(=O)O)=CO[C@@H](O[C@@H]3O[C@H](CO)[C@@H](O)[C@H](O)[C@H]3O)[C@@H]21 | 147%[10 µM]
CC(=O)N(C1CC1)C1CCOC2(CCN(C(=O)Cn3c(=O)oc4ccccc43)CC2)C1 (stereo not drawn) | i
CC1=NN(c2ccccc2)C(=O)C1 | 0.035µM*! | nsP2 cell sec=-10%;NSP2 full ctr=-2%;Furin counterscr=-8%;nsP2 NS23 pep=-4%;Papain counter=-3%;nsP2pro conf qHTS=-4%;HCV NS3 4A cs=i
O=C(COc1ccccc1Cl)N1CCN(CCc2ccncc2)CC1 | -25%
COc1ccc(C(=O)NC[C@@H]2CC[C@H]3C[C@@H]2C3(C)C)cc1 | 2%[39.2 µM]
COCCOCc1nc(C2CCCN2C(=O)Nc2ccc(F)cc2F)no1 (stereo not drawn) | -2%
CCOC(=O)c1cc2ccc(O)cc2oc1=O | 13%
O=C(NC1CCN(Cc2cccc(-c3cccs3)c2)CC1)c1cccc(Cl)c1 | i
SMILES | nsP2pro inh | others
CCCCOC(=O)c1ccnc2cc(C(OCCN3CCCCC3)c3ccccc3C)sc12 (stereo not drawn) | 46%
O=C(O)c1cccc(CN2C(=O)/C(=C(\c3ccccc3)c3ccc(Cl)cc3)c3ccccc32)c1 | 218%
CC(=O)O[C@H]1[C@H](C)[C@@H](O)[C@H]2[C@@H]1C=C(C(=O)O)[C@H]1C[C@@H]3[C@H]([C@H]21)[C@H]1C(=O)O[C@@H]2CC[C@@]3(C)O[C@]1(O)[C@@H]2C | -3%[10 µM]
C(#Cc1cccc(CN2CCOCC2)c1)CCN1CCCCC1 | 9.9µM* | nsP2 cell sec=6%;NSP2 full ctr=?;Furin counterscr=-12%;nsP2 NS23 pep=?;Papain counter=-10%;nsP2pro conf qHTS=?;HCV NS3 4A cs=i
Cc1ccccc1C(=O)N1CCc2cc(-c3nc(NC(=O)Cc4ccc5c(c4)OCCO5)sc3C)ccc21 | -11%
CN1Cc2ccccc2NC(=O)C12CCNC2 (stereo not drawn) | -16%[39.2 µM]
O=C(CC1C(=O)OCCN1Cc1ccccc1)Nc1cccc(C(F)(F)F)c1 (stereo not drawn) | -16%
C[C@@H]1O[C@@H](O[C@H]2[C@H](OC(=O)[C@]34CCC(C)(C)C[C@H]3C3=CCC5[C@@]6(C)C[C@@H](O)[C@@H](O[C@@H]7O[C@H](CO)[C@@H](O)[C@H](O)[C@H]7O)[C@@](C)(CO)C6[C@H](O)C[C@@]5(C)[C@]3(C)CC4)OC[C@H](O)[C@@H]2O)[C@H](O)[C@H](O[C@@H]2OC[C@](O)(CO)[C@H]2O)[C@H]1O[C@@H]1OC[C@@H](O)[C@H](O[C@H]2O[C@H](C)[C@@H](O)[C@H](O)[C@@H]2O)[C@H]1O (stereo partly drawn) | -4%[5.1 µM]
COc1ccc(C(=O)Nc2cnc(-c3ccc(Cl)cc3)nc2)cc1 | -1%
O=C(Nc1ccc([C@H]2OCC(=O)N(C3CCOCC3)[C@@H]2CO)cc1)c1cnccn1 | i
CS(=O)(=O)CCNCc1ccc(-c2ccc3ncnc(Nc4ccc(OCc5cccc(F)c5)c(Cl)c4)c3c2)o1 | 75%
C1Cc2[nH]nc(-c3nn[nH]n3)c2C1 | 8.8µM* | nsP2 cell sec=-7%;NSP2 full ctr=9.2µM*;Furin counterscr=?;nsP2 NS23 pep=?;Papain counter=-29%;nsP2pro conf qHTS=6.3µM*;HCV NS3 4A cs=i
Cc1nc(CCNc2ncnc3ccc(-c4ccc5c(c4)OCO5)cc23)cs1 | i
C[C@@]1(O)CCN(C(=O)c2cccc(F)c2)C[C@H]1N1CCCC1 | 5%
C=C1CC2C3(C)C(O)CC(=O)C(C)(C)C3C(OC(C)=O)C(OC(C)=O)C2(C)C2C(=O)OC(C)(C(=O)OC)C(=O)C12C (stereo not drawn) | -11%[10 µM]
CC(C)c1cccc(C(C)C)c1O | -5%
CC1CC(C(O)C(C)(C)O)OC2CC3(C)C4(C)CCC5C(C)(C)C(=O)CCC5(C)C4CCC3(O)C12O (stereo not drawn) | -7%[10 µM]
CC(C)(C)OC(=O)N1CCN(c2ccc(NCc3ccc4c(c3)OCO4)cc2)CC1 | ? | nsP2 cell sec=6.5µM*;NSP2 full ctr=0%;Furin counterscr=-12%;nsP2 NS23 pep=-22%;Papain counter=3%;nsP2pro conf qHTS=-6%;HCV NS3 4A cs=i
CCOC(=O)[C@H](Cc1ccc(F)cc1)NC(=O)[C@@H](N)Cc1ccc(N(CCCl)CCCl)cc1 | -6%
CCS(=O)(=O)c1ncc(Cl)c(C(=O)N(Cc2ccccc2)Cc2ccco2)n1 | 11µM* | nsP2 cell sec=3.3µM*;NSP2 full ctr=16µM*;Furin counterscr=-3%;nsP2 NS23 pep=5.2µM*;Papain counter=-6%;nsP2pro conf qHTS=4.5µM*;HCV NS3 4A cs=i
O=C(CCC1CCCC1)Nc1ccc(-c2nnc3n2CCCC3)cc1 | 5%
Cc1noc(-c2ccc(-c3noc(-c4ccc([N+](=O)[O-])c(C)c4)n3)cc2)n1 | -14%
